Results as given in PubChem BioAssay (NCI).
The panel holds about 83,000 compounds, 20% with a hit somewhere; the sample as a whole holds those more often.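 For each line, cells grew in 96-well plates with the test compound present at a single concentration for 48 hours.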 Calls of active or inactive are those of the source. How the source made its calls: active means growth percent below 10; inactive means the rest.

Tests used:
Assay in all cases: NCI-60 one-dose screen, 48 h (100 = growth as untreated, 0 = no growth, -100 = all killed)
[1] = tested on: HT29 colon; conditions: 10 µM unless noted
[2] = tested on: SNB-75 CNS; conditions: 10 µM unless noted
[3] = tested on: SNB-19 CNS; conditions: 10 µM unless noted
[4] = tested on: U251 CNS; conditions: 10 µM unless noted
[5] = tested on: PC-3 prostate; conditions: 10 µM unless noted
[6] = tested on: SK-MEL-5 melanoma; conditions: 10 µM unless noted
[7] = tested on: UACC-62 melanoma; conditions: 10 µM unless noted
[8] = tested on: LOX IMVI melanoma; conditions: 10 µM unless noted
[9] = tested on: SK-MEL-28 melanoma; conditions: 10 µM
[10] = tested on: SK-MEL-2 melanoma; conditions: 10 µM unless noted
[11] = tested on: EKVX NSCLC; conditions: 10 µM unless noted
[12] = tested on: UO-31 renal; conditions: 10 µM unless noted
[13] = tested on: TK-10 renal; conditions: 10 µM unless noted
[14] = tested on: ACHN renal; conditions: 10 µM unless noted
[15] = tested on: CAKI-1 renal; conditions: 10 µM unless noted
[16] = tested on: CCRF-CEM leukemia; conditions: 10 µM unless noted
[17] = tested on: MOLT-4 leukemia; conditions: 10 µM unless noted
[18] = tested on: SR leukemia; conditions: 10 µM unless noted
[19] = tested on: A498 renal; conditions: 10 µM unless noted
[20] = tested on: SN12C renal; conditions: 10 µM unless noted

Measured: growth

COc1ccc(C2=C(c3cccc(OC)c3)C(=O)c3ccc(C)nc3C2=O)cc1
inactive: [1] 87.8% | [2] 23.6% | [3] 43.9% | [4] 37.6% | [5] 52.1% | [6] 34.6% | [7] 46.7% | [8] 30.6% | [9] 50.7% | [10] 42.8% | [11] 75.3% | [12] 25.4% | [13] 93.8% | [14] 33.6% | [15] 34.2% | [16] 19.1% | [18] 28.5%
active: [17] -31.5%

O=c1cc(-c2ccccc2)oc2cc(OCc3cn(Cc4ccc(F)cc4)nn3)cc(OCc3cn(Cc4ccc(F)cc4)nn3)c12
inactive: [1] 35.1% | [3] 12.1% | [4] 10.5% | [5] 36% | [6] 17.1% | [7] 30% | [8] 34.8% | [9] 29.9% | [10] 48.8% | [11] 57.2% | [13] 37.1% | [15] 54.6% | [19] 30.8% | [16] 77.5% | [17] 83.2% | [18] 32.7%
active: [2] 6.29% | [12] 3.64% | [14] 7.3%

Cn1c2c(c(=O)[nH]c1=O)NC1=C(C(=O)c3ccccc31)C1(C=C(O)c3ccccc31)N2 (stereo unspecified)
inactive: [1] 113% | [2] 92.1% | [3] 114% | [4] 103% | [5] 94.1% | [6] 111% | [7] 116% | [8] 94.1% | [9] 148% | [10] 107% | [11] 95.7% | [12] 77.6% | [13] 134% | [14] 89.7% | [15] 86% | [19] 143% | [16] 107% | [17] 121% | [18] 47.6%

COc1cc2cc3c(=O)n4c(cc5cc(OC)ncc54)c(=O)n3c2cn1
inactive: [1] 111% | [2] 94.2% | [3] 105% | [4] 104% | [5] 97.2% | [6] 109% | [7] 111% | [8] 100% | [9] 106% | [10] 98% | [20] 98.6% | [12] 88.8% | [13] 107% | [14] 110% | [15] 98.4% | [19] 104% | [16] 91.9% | [17] 99.2% | [18] 98%

COc1ccc(C2=Nn3c(NN)nnc3SC2)cc1
inactive: [1] 83.8% | [2] 92.4% | [3] 104% | [4] 99.7% | [5] 87.6% | [6] 91.5% | [7] 104% | [8] 99.9% | [9] 110% | [10] 94.4% | [11] 118% | [12] 84.5% | [13] 97.5% | [14] 103% | [15] 89.7% | [19] 84.6% | [16] 95.1% | [17] 83% | [18] 75.8%

COC(=O)c1c2c(c(C)[n+]([O-])c1C)C(=O)C(NCc1ccc(Br)cc1)=CC2=O
active: [1] 9.96% | [4] 9.45% | [6] -93.1% | [7] -16.2% | [20] 4.82%
inactive: [2] 84.5% | [3] 19% | [5] 27.6% | [8] 16.9% | [9] 65.3% | [10] 47.1% | [11] 31.8% | [12] 60.9% | [13] 84.4% | [14] 32.6% | [15] 46.4% | [16] 34.3% | [17] 35% | [18] 30.2%

COc1ccc(-c2cn3c(C(=O)Nc4ccccc4Cl)c(-c4ccccc4)c4c3n2CCCC4)cc1
inactive: [1] 26% | [2] 108% | [3] 96.6% | [4] 77.4% | [5] 72.8% | [6] 84% | [7] 93.2% | [8] 66.1% | [9] 91.6% | [10] 104% | [20] 82.7% | [12] 62.8% | [13] 72.2% | [14] 80.9% | [15] 81.6% | [19] 74.9% | [16] 66% | [17] 69.8% | [18] 62.8%

Fc1cccc(COc2ccc(Nc3ncnc4onc(-c5ccccc5)c34)cc2)c1
inactive: [3] 21% | [4] 22.5% | [5] 18.4% | [6] 19.2% | [7] 23.5% | [8] 23.1% | [9] 55.2% | [10] 35.9% | [11] 32.9% | [12] 18.6% | [13] 49.1% | [14] 37.1% | [15] 37.5% | [16] 20.1% | [17] 15.4% | [18] 26.1%
active: [1] 3.86% | [2] -34.9% | [19] -22.4%

O=C(NCc1ccco1)C1CN(c2ccc(Cl)cc2)N(c2ccc(Cl)cc2)C1=O (stereo unspecified)
inactive: [1] 16.4% | [2] 16.8% | [3] 54.4% | [4] 33.9% | [5] 27% | [6] 41.8% | [7] 24.4% | [8] 45.9% | [9] 66.2% | [10] 49.2% | [11] 65.5% | [12] 42.7% | [13] 84.2% | [14] 63.5% | [15] 41.1% | [19] 38.2% | [16] 32.3% | [17] 28.3% | [18] 36.7%

Nc1ncnc(N)c1NC(=O)c1ccc(OCc2ccccc2)cc1
inactive: [1] 96.3% | [2] 110% | [3] 103% | [4] 102% | [5] 106% | [6] 102% | [7] 99% | [8] 110% | [9] 117% | [10] 93.1% | [20] 98.9% | [12] 88.1% | [13] 99.3% | [14] 99.9% | [15] 99.3% | [19] 98% | [16] 98.5% | [17] 96.8% | [18] 94%

CCN(CC)CCCNc1ccnc2cc3ccccc3cc12
inactive: [1] 74.6% | [2] 36.6% | [3] 71.3% | [4] 46.8% | [5] 60.7% | [6] 50.6% | [7] 69.8% | [8] 53.9% | [9] 65.3% | [10] 57% | [20] 87.6% | [12] 106% | [13] 83.8% | [14] 70.7% | [15] 75.3% | [19] 94% | [16] 91.1% | [17] 87.3% | [18] 77.5%

CCCCc1c(CCC)c(=N)c2ccccc2n1C
active: [18] 6.82%
inactive: [1] 26.6% | [2] 96.8% | [3] 111% | [4] 59.3% | [5] 77.2% | [6] 78% | [7] 97.9% | [8] 59% | [9] 72.2% | [10] 101% | [20] 79.7% | [12] 65.6% | [13] 84.3% | [14] 78.4% | [15] 81% | [19] 75.9% | [16] 49.8% | [17] 60.6%

COc1ccc(-c2nc(-c3ccccn3)c(-c3ccccn3)n2CC(C)C)cc1OC1CCCC1
active: [7] 9.71% | [10] -4.88% | [20] 8.15% | [12] -13.8% | [19] -14.3% | [16] 1.08% | [17] -31.7%
inactive: [1] 12.2% | [2] 20.5% | [3] 24.2% | [4] 11.1% | [5] 12.6% | [6] 15.5% | [8] 20.8% | [9] 35.9% | [13] 28.5% | [14] 16.8% | [15] 10.5%

COc1ccc(Cn2c(Br)c3c(c2Br)-c2nc(NC(=O)c4ccc(OC)cc4)sc2CC3)cc1
inactive: [1] 84.8% | [2] 48.2% | [3] 80.1% | [4] 67.8% | [5] 71.5% | [6] 62.1% | [7] 63.5% | [8] 80.3% | [9] 81.8% | [10] 83.8% | [20] 85.1% | [12] 44.9% | [13] 89.4% | [14] 51.8% | [15] 76.2% | [19] 65.9% | [16] 85.3% | [17] 94.7% | [18] 67.4%

COc1ccc(CN2CCCC(C(=O)c3ccc(C(F)(F)F)cc3)C2)c(O)c1 (stereo unspecified)
inactive: [3] 44.1% | [4] 18.5% | [5] 25.6% | [6] 19.6% | [7] 28.3% | [8] 25.5% | [9] 36.4% | [20] 31.8% | [12] 26.4% | [13] 34.6% | [14] 38% | [15] 32.6% | [19] 15.2% | [17] 13.6%
active: [1] 1.6% | [2] -1.83% | [10] -43.2% | [16] 8.95% | [18] 3.77%

CCCCCCC(O)(c1ccc(F)cc1)C(CN1CCOCC1)c1ccccc1 (stereo unspecified)
inactive: [1] 33.1% | [2] 32.8% | [3] 42% | [4] 28% | [5] 15.4% | [6] 52.8% | [7] 22.6% | [8] 29.5% | [9] 68.1% | [10] 36.4% | [20] 35.3% | [12] 19.4% | [13] 34.2% | [14] 23.7% | [15] 33.1% | [19] 50% | [16] 18.1% | [17] 17.7% | [18] 23.2%

COc1ccc(/C=C2\N=C(c3ccccc3)N(c3ccc(-c4nc5ccc(C)cc5s4)cc3)C2=O)cc1
inactive: [1] 88.9% | [2] 69.9% | [3] 84.3% | [4] 81.2% | [5] 63.1% | [6] 85.3% | [7] 73.2% | [8] 98.2% | [9] 114% | [10] 85.2% | [20] 64.3% | [12] 34.2% | [13] 104% | [14] 80.7% | [15] 61.9% | [19] 93.6% | [16] 61.9% | [17] 45.9% | [18] 80.2%
